The source of these data is PubChem BioAssay AID504834 (National Center for Advancing Translational Sciences (NCATS), 2011).

Molecules are shown by their SMILES. The campaign covered roughly 320,000 compounds. About 22,000 (6.9%) were called active. Inconclusive results (about 27%) are left out. The entries come from a sample that favours actives as a whole. Where a call stands in place of a potency, no number is given. Values without a mark were called inactive. Calls come from the whole dose curve; as a rule, active = well fitted inhibition curve with a large enough effect; inconclusive = small, poorly fitted or top-dose-only effect, or another doubt; inactive = no such curve, though single readings can be large or run the other way.
Potency is the fitted concentration of half-maximal effect.

The nature of this assay: Primary qHTS for delayed death inhibitors of the malarial parasite plastid, 96 hour incubation. Conditions: P. falciparum luciferase reporter growth; series mostly up to 28.7 µM. In a few lines: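 P. falciparum expressing integrated firefly luciferase grown in erythrocytes (2% hematocrit, 0.05% parasitemia final) with compounds for 96 hours at 37 C, 5% CO2. Growth inhibition read as loss of luminescence after adding luciferase detection reagent.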
In general terms: In qHTS, concentration-response curves come from the screen itself.
Turning to `O=C(OCCN=C1NS(=O)(=O)c2ccccc21)c1cccc([N+](=O)[O-])c1`, the Potency entry was “inactive”.

In the case of `Cc1noc(NS(=O)(=O)c2ccc(NC(=O)C34CCC(CC3)C4)cc2)c1C`, the Potency result was “inactive”.

For `CC(C)(C)n1cnnc1Sc1ccc([N+](=O)[O-])cn1`, the Potency is 1.65 µM (active).

In the case of `CC(=O)Nc1ccc(-c2csc(NC(=O)Nc3ccccc3)n2)cc1`, the Potency result was “inactive”.

With `Cc1ccc(OCC(=O)Nc2ccc(N3CCN(C(=O)c4ccco4)CC3)cc2)c(C)c1`, the Potency entry was “inactive”.

As to `O=C1NS(=O)(=O)c2ccccc21`, the Potency result is “inactive”.

Take `CCOc1ccc(NC(=S)N2CCC(N(C)CC3CCCO3)CC2)cc1` (stereo not drawn): the Potency was 11.7 µM (active).

Turning to `O=C(O)c1cc(S(=O)(=O)N(Cc2ccccc2)c2cccc(C(F)(F)F)c2)ccc1Cl`, the Potency result was “inactive”.

Take `CCN(CC)CCC(c1ccc2c(c1)OCO2)c1c(OC)cc(OC)c2c(-c3ccccc3)cc(=O)oc12` (stereo not drawn): the Potency is 5.22 µM (active).

For `Cc1cc(C)cc(N(CCC#N)C(=O)CN2C(=O)NC3(CCCC3)C2=O)c1`, the Potency result is “inactive”.

Turning to `CC(C)c1cc(C(=O)N/N=C/C(Br)=C/c2ccccc2)n[nH]1`, the Potency was 3.29 µM (active).

For the molecule `COc1ccc(CN2CCCC(C(=O)c3ccc(Cl)cc3)C2)cc1Cn1cncn1` (stereo not drawn), the Potency is 10.4 µM (active).

As to `CCn1c(SC(C)C(=O)Nc2ccc(N3CCOCC3)cc2)nnc1-c1ccco1` (stereo not drawn), the Potency result was “inactive”.

Consider `O=C(C1CCN(Cc2ccc(Cl)cc2)CC1)N1CCN(Cc2ccc3c(c2)OCO3)CC1`, for which the Potency entry is “inactive”.

`O=C(O)C1=NN(c2c(F)c(F)cc(F)c2F)C(=O)CC1`: the Potency result is “inactive”.

As to `CCCN(CC(=O)Nc1ccccc1OC)C(=O)CCC(=O)c1ccc(F)cc1`, the Potency entry was “inactive”.

With `COc1cc(NC(=O)NCC2CCN(Cc3ccc(C)cc3)CC2)cc(OC)c1OC`, the Potency was 10.4 µM (active).

Turning to `CCCCCn1c(=O)[nH]c2cc(C(=O)NCCCN3CCCCC3C)ccc2c1=O` (stereo not drawn), the Potency entry is “inactive”.

With `Cc1cc(=O)oc2ccc(OCC(=O)O)cc12`, the Potency entry is “inactive”.

Consider `Cc1ccc(NC(=O)N2CCC(c3nc4c(nnn4Cc4c(F)cccc4Cl)c(=O)[nH]3)CC2)cc1`, for which the Potency was 9.28 µM (active).

`Cc1ccc([N+](=O)[O-])cc1S(=O)(=O)N1CCCN(C)CC1`: the Potency result was “inactive”.

With `O=C(CCc1ccccc1)Nc1ccnn1C1CCN(Cc2ccc(OCCO)cc2)CC1`, the Potency entry is “inactive”.

In the case of `O=C(NCC1CCCO1)c1cc2c([nH]c3ccccc32)c(-c2ccc(F)cc2)n1` (stereo not drawn), the Potency is 9.28 µM (active).

With `COc1ccc(C2/C(=C(/O)c3ccccc3)C(=O)C(=O)N2c2ncccn2)cc1OC` (stereo not drawn), the Potency result was “inactive”.

`COc1cccc2c1OCC1COc3c(c(=O)n(C)c(=O)n3C)C21` (stereo not drawn): the Potency result is “inactive”.

Take `O=C(N[C@@H](Cc1ccccc1)C(=O)OCc1ccccc1)c1nc[nH]c1C(=O)N[C@@H](Cc1ccccc1)C(=O)OCc1ccccc1`: the Potency entry is “inactive”.

As for `Cc1c(Cl)cccc1NC(=O)NCc1ccc(C)n1C`, the Potency entry is “inactive”.

In the case of `Cc1cc(N2CCN(Cc3ccc4c(c3)OCO4)CC2)n2ncnc2n1`, the Potency result was “inactive”.

Regarding `CC1CN(C(=S)Nc2cccc(F)c2)CC(C)O1` (stereo not drawn), the Potency result was “inactive”.

In the case of `O=C(NCCCN1CCOCC1)c1cc(-c2cccc(O)c2)on1`, the Potency result was “inactive”.

On to `CCOc1ccc(C(CC(=O)O)NC(=O)C23CC4CC(CC(C4)C2)C3)cc1OC` (stereo not drawn), for which the Potency result is “inactive”.

Take `COc1ccc(C(=O)Oc2cc(/C=N/NS(=O)(=O)c3ccc(C)cc3)ccc2OC)cc1`: the Potency entry was “inactive”.

For the molecule `CN(C)S(=O)(=O)N1CCC(Oc2cccc(C(=O)NCCCC3CCCC3)c2)CC1`, the Potency result was “inactive”.

As to `CC1CCN(c2c(NCc3ccc(C(=O)NCc4ccccc4)cc3)c(=O)c2=O)CC1`, the Potency entry is “inactive”.

Consider `Cc1cc(-c2ccc(/C=N/n3cnnc3)o2)c([N+](=O)[O-])cc1C`, for which the Potency entry is “inactive”.

Take `O=C(CCCN1C(=O)C2C3C=CC(C3)C2C1=O)N1CCN(c2ccccc2)CC1` (stereo not drawn): the Potency entry was “inactive”.

On to `Cc1ccccc1OCC(=O)NNC(=O)c1ccc(-n2cncn2)c([N+](=O)[O-])c1`, for which the Potency result is “inactive”.

As to `CCOC(=O)c1ccc(NC(=O)c2nc[nH]c2C(=O)NCc2ccccc2)cc1`, the Potency result was “inactive”.

In the case of `O=C(COC(=O)CCc1nc2ccccc2c(=O)[nH]1)Nc1ccc(N2CCOCC2)cc1`, the Potency result is “inactive”.

As for `COc1cccc(C(=O)Nc2nnc(S(=O)(=O)N(C)c3ccccc3)s2)c1`, the Potency result was “inactive”.

In the case of `O=C(NCCO)C(=O)NCC(c1ccc2c(c1)OCO2)N1CCN(c2ccc(F)cc2)CC1` (stereo not drawn), the Potency result is “inactive”.

As to `C[C@@H](O)c1nc2ccccc2n1N`, the Potency result was “inactive”.

Turning to `C=CCc1ccccc1OCC(O)CN1CCN(CCO)CC1` (stereo not drawn), the Potency result is “inactive”.

Turning to `C=CCn1c(SCC(=O)NC(=O)Cc2ccccc2)nc2ccccc2c1=O`, the Potency result was “inactive”.

For the molecule `CCOc1ccc(C(=O)Nc2cc(Cl)ccc2-n2cncn2)cc1OC`, the Potency entry is “inactive”.

Turning to `O=C(Nc1cccc(C(F)(F)F)c1)c1cc(Br)cc(Br)c1O`, the Potency is 15.1 µM (active).

On to `CCOC(=O)C1=C(C)NC(=O)N(C(C)=O)C1c1ccc(Cl)cc1` (stereo not drawn), for which the Potency is 4.15 µM (active).

Turning to `N=c1c2c3c(sc2ncn1N)CCCCC3`, the Potency was 3.7 µM (active).

As to `COc1ccc(CNC(=O)c2cc(=O)c3c(C)cc(C)cc3o2)cc1`, the Potency entry was “inactive”.

For `COc1ccc(OC)c(N=Cc2c(O)[nH]c3ccccc23)c1`, the Potency entry is “inactive”.

`COc1ccc(CCNS(=O)(=O)c2cc3c(cc2C)NC(=O)CO3)cc1OC`: the Potency entry is “inactive”.

As to `Cc1nc2ccc(S(=O)(=O)NC(C(=O)N3CCCCCC3)C(C)C)cc2s1` (stereo not drawn), the Potency result was “inactive”.

Take `Fc1ccc(/C=N/Nc2nc(-c3cccnc3)nc3ccccc23)cc1`: the Potency result is “inactive”.

For the molecule `CC(=O)OCc1cc2cc(C)ccc2[nH]c1=O`, the Potency entry is “inactive”.

Regarding `CN(CCc1ccccn1)C(=O)c1ccc(OC2CCN(Cc3ccccn3)CC2)cc1`, the Potency result is “inactive”.

Take `O=C(Cn1c(-c2cscn2)nc2ccccc21)Nc1ccc(Cl)cc1`: the Potency entry was “inactive”.

Regarding `Cc1ccc(SCc2cc(=O)[nH]c(N3CCCCC3)n2)cc1`, the Potency was 5.22 µM (active).

Regarding `Cc1cc(C)c(S(=O)(=O)N2CCCC2CNC(=O)c2ccc3c(c2)OCO3)c(C)c1` (stereo not drawn), the Potency was 11.7 µM (active).

Take `CCC(=O)Oc1cccc(C(=O)Nc2ccc(-c3nnc(-c4ccco4)o3)cc2)c1`: the Potency is 10.4 µM (active).

As to `COc1ccc(C(=O)NCCCN2CCOCC2)cc1Br`, the Potency entry is “inactive”.

Turning to `CCc1sc(C(=O)N2CCN(CC(=O)Nc3cccc(F)c3)CC2)cc1C`, the Potency entry is “inactive”.

For the molecule `Cc1cc(O)c(C2(O)C(=O)Nc3ccccc32)cc1C` (stereo not drawn), the Potency entry is “inactive”.

Consider `COc1ccc(/C=N/OCc2ccccc2C#N)c(OC)c1`, for which the Potency entry was “inactive”.

`Cc1ccc(-c2ncc(Cl)cc2-c2ccc(S(C)(=O)=O)cc2)cn1`: the Potency was 13.5 µM (active).

Consider `CCCC(C)NC(=O)C1CCN(C(=O)C2CC(=O)N(c3ccc(C)cc3)C2)CC1` (stereo not drawn), for which the Potency result was “inactive”.

Turning to `CN(C)CCNc1ccc(-c2n[nH]c(=O)c3ccccc23)cc1[N+](=O)[O-]`, the Potency entry is “inactive”.

With `Nc1nnc(SCC(=O)NC2CCCc3ccccc32)s1` (stereo not drawn), the Potency result is “inactive”.

For the molecule `Cc1ccc(C(=O)NC2CCN(C(=O)Nc3ccc(F)cc3)CC2)cc1`, the Potency entry is “inactive”.

Turning to `CCCCOC(=O)Cn1c(=O)n(CC(=O)OCCCC)c2cc(C)ccc21`, the Potency entry was “inactive”.

Regarding `CCOC(=O)c1ccccc1NS(=O)(=O)c1c(C)nc2sccn2c1=O`, the Potency was 14.7 µM (active).

Consider `CCOC(=O)C1C(c2ccc(Cl)cc2)NC(=S)NC1(O)C(F)(F)F` (stereo not drawn), for which the Potency result is “inactive”.

Regarding `CCOc1ccc(NC(=O)CC(Cc2ccc(Cl)cc2)C(=O)O)cc1` (stereo not drawn), the Potency result was “inactive”.

On to `CCN1CCN(Cc2c(O)ccc3c(=O)c(-c4ccc(OC)c(OC)c4)c(C(F)(F)F)oc23)CC1`, for which the Potency entry is “inactive”.

Consider `COc1ccc(S(=O)(=O)N2CCOCC2)cc1C(=O)Nc1nc2ccccc2s1`, for which the Potency entry is “inactive”.

`Cc1occc1C(=O)NC1CCCN(Cc2ccc(CC(C)C)cc2)C1` (stereo not drawn): the Potency result is “inactive”.

Take `CN(C(=O)CN1C(=O)NC(C)(CCc2ccccc2)C1=O)c1ccccc1` (stereo not drawn): the Potency entry is “inactive”.

`Cn1c(SCC(=O)NC2CCCCC2)nnc1-c1ccc(N)cc1`: the Potency result was “inactive”.

On to `O=C(Nc1nnc(Cc2ccc(Cl)cc2)s1)c1ccncc1`, for which the Potency entry was “inactive”.

As for `C=CC[n+]1c(-c2ccc(C)cc2)csc1NNC(=O)Nc1ccccc1`, the Potency is 7.38 µM (active).

Consider `C/C(=N\NC(=O)c1ccccc1F)c1ccccn1`, for which the Potency result is “inactive”.

For the molecule `COc1ccccc1CCNC(=O)c1c(C)nn(CC(C)C)c1Cl`, the Potency entry was “inactive”.

`Cc1ccc(OCC(=O)NCCCNC(=O)c2cccnc2)cc1C`: the Potency result was “inactive”.

Turning to `NC(=O)CCN1CCN(S(=O)(=O)/C=C/c2ccccc2)CC1`, the Potency result was “inactive”.

Regarding `C=CCn1c(CCc2ccc(OC(C)C)cc2)n[nH]c1=S`, the Potency entry is “inactive”.

Turning to `COc1ccc2c3c(c(=O)oc2c1)C1O[C@](CCCCN2C(=O)c4ccccc4C2=O)(Cc2c1ccc1ccccc21)O3`, the activity change, negative = inhibition is 49.1% [at 5.75 µM].

For `Cc1ccc(S(=O)(=O)N(C)CC(=O)NCC(c2ccc(F)cc2)N2CCOCC2)cc1` (stereo not drawn), the Potency is 10.4 µM (active).

Regarding `CC(C)n1c(COc2ccccc2)nc2ccccc21`, the Potency result was “inactive”.

For the molecule `COc1nc(OC)nc(N(C)CCO)n1`, the Potency result is “inactive”.

As to `CCCn1c(CCNc2nc(-c3ccc(OC)cc3)cs2)nc2ccccc21`, the Potency was 11.7 µM (active).

As to `CCNCc1cc2cc(C)ccc2[nH]c1=O`, the Potency entry is “inactive”.

For `O=C(Cn1nc([N+](=O)[O-])nc1Br)NC1CCCCC1`, the Potency result was “inactive”.

Consider `COc1ccc(S(=O)(=O)NCCc2c[nH]c3ccccc23)cc1OC`, for which the Potency result was “inactive”.

On to `CCOC(=O)c1cn[nH]c1NC(=S)Nc1ccccc1`, for which the Potency result was “inactive”.

With `CC(C)(C)c1csc(NC2=NS(=O)(=O)c3ccccc32)n1`, the Potency result is “inactive”.

In the case of `O=C(COc1ccccc1O)NC1CCCC1`, the Potency result was “inactive”.

With `Cc1cc(C(=O)N/N=C/c2ccccn2)c2ccccc2n1`, the Potency result was “inactive”.

As to `CCOc1cccc(SCc2noc(C(=O)NC(C)C)c2C(=O)O)c1`, the Potency entry was “inactive”.

With `Cn1c(=O)[nH]c(=O)c2c1nc(CN(Cc1ccccc1)Cc1ccccc1)n2CCN1CCOCC1`, the Potency result was “inactive”.
